Results filed as inconclusive are left out. Active and inactive are the calls of the source. Calls follow the shape of the dose curve; as a rule, active = well fitted curve in the direction sought with a large enough effect; inconclusive = small, poorly fitted or top-dose-only effect, or another doubt; inactive = no such curve, though single readings can be large; an effect the other way counts as inactive or inconclusive.
Columns and labels:
[1] = biological target: Glutaminase kidney isoform, mitochondrial (Homo sapiens) (UniProt O94925); assay: qHTS for Inhibitors of Glutaminase (GLS): LOPAC Validation (AID 624146); also: nearly all actives have a fitted effect of over 60% in size; also: potency is read from the fitted curve at half-maximal effect
Sequence of Glutaminase kidney isoform, mitochondrial (Homo sapiens) (O94925 whole entry, looked up, canonical isoform): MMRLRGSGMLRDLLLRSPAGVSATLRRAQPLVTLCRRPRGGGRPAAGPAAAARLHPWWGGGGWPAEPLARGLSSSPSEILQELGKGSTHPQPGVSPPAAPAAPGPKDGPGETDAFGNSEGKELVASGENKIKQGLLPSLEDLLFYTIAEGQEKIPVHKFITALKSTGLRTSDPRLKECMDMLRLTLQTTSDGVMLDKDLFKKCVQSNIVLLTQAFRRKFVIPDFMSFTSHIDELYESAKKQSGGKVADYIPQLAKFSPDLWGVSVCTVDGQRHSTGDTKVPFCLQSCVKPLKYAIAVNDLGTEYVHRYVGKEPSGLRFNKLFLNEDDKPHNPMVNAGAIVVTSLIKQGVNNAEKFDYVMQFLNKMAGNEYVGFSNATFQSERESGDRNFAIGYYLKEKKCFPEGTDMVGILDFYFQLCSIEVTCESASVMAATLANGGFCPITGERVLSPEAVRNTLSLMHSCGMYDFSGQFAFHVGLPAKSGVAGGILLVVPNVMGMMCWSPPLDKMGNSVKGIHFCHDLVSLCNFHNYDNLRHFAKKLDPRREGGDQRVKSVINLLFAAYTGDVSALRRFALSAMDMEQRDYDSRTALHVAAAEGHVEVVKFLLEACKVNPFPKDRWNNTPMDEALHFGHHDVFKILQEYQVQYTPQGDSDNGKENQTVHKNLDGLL
In short: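 Glutamate formation by hKGA was monitored fluorometrically using coupled glutamate oxidase, HRP and Amplex Red. Substrate was added as 1 mM L-glutamine solution; incubation was 30 min at RT after an initial read.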

[2] = qHTS of Trypanosoma Brucei Inhibitors: LOPAC Validation (AID 624147); also: potency is read from the fitted curve at half-maximal effect
In short: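 Quantitative HTS: titrated library compounds versus trypanosomal pyruvate kinase in TEA buffer (pH 7.2) containing KCl, MgCl2, BSA and Tween-20. Reactions were initiated with ADP, 130 uM final. Kinase-Glo Plus luminescence was read after 45 min at RT.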

[3] = biological target: Glucagon-like peptide 1 receptor (Homo sapiens) (UniProt P43220); assay: qHTS of GLP-1 Receptor Agonists: LOPAC Validation (AID 624148);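 also: higher luminescence signal means agonism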
Sequence of Glucagon-like peptide 1 receptor (Homo sapiens) (P43220 whole entry, looked up): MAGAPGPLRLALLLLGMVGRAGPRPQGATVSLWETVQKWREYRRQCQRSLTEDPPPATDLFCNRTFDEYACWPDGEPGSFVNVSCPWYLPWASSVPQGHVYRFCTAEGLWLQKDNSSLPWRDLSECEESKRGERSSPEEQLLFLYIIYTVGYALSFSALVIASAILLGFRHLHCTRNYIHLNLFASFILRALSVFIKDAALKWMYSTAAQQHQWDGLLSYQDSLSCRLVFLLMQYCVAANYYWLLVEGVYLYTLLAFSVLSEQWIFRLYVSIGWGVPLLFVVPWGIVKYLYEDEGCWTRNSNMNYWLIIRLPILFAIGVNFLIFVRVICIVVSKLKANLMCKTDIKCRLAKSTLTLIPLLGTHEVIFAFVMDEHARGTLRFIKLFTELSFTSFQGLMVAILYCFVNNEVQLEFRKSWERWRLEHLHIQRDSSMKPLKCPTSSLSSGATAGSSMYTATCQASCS
In short: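 HEK293 cells stably co-expressing a cAMP-responsive luciferase reporter and a hypersensitive GLP-1R were plated 12 h at 37 °C and exposed to compounds for 4-6 hr at 37 °C, 5% CO2. Luminescence was read 12 min after adding detection reagent.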

[4] = qHTS of Nrf2 Activators: LOPAC Validation (AID 624149)
In short: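 AREc32_Fluc cells, 1000/well in OPTI-MEM with 5% FBS, grown overnight, then exposed to compounds for 24 hr at 37 deg C, 5% CO2. ARE-driven firefly luciferase read by Steady-Glo luminescence after 30 min at RT.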

[5] = HTS Assay for Allosteric Antagonists of the Human D2 Dopamine Receptor: Hit Validation in HTRF (AID 624455); also: potency is read from the fitted curve at half-maximal effect;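 also: stable D1 dopamine receptor cell line scored for blocking the D1 response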
In short: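 Hit validation in cells stably expressing the D1 dopamine receptor, run in HTRF format. Compounds were tested for their ability to inhibit the D1-mediated response.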

Measured: Potency

C=CC(C)=C[C@@]1(C)SC(=O)C(C)=C1O
inactive: all assays above

OC[C@H]1O[C@@H](n2cnc3c(NC4CCCC4)ncnc32)[C@H](O)[C@@H]1O
inactive: all assays above

CNC(=O)[C@H]1O[C@@H](n2cnc3c(NCc4ccc(N)cc4)ncnc32)[C@H](O)[C@@H]1O
inactive: all assays above

CC(=O)SCC[N+](C)(C)C
inactive: all assays above

NC(=O)C1=CN(C2OC(COP(=O)(O)OP(=O)(O)OC[C@H]3O[C@@H](n4cnc5c(N)ncnc54)[C@H](OP(=O)(O)O)[C@@H]3O)C(O)C2O)C=CC1 (stereo not given in full)
inactive: all assays above

CCCN(CC1CC1)c1nc(C)nc(Nc2c(Cl)cc(Cl)cc2Cl)c1Cl
inactive: all assays above

COc1cc2nc(N3CCN(C(=O)OCc4ccccc4)C(C(=O)NC(C)(C)C)C3)nc(N)c2cc1OC (stereo not given)
inactive: all assays above

CN1CCC[C@H]1c1cccnc1
inactive: all assays above

COc1ccc(NC(=O)/C=C/c2ccc(Cl)cc2)cc1
inactive: all assays above

COc1cccc(OC)c1OCCNCC1COc2ccccc2O1 (stereo not given)
active: [5] 0.092 µM
inactive: all other assays above

O=P(O)(O)C(Cl)(Cl)P(=O)(O)O
inactive: all assays above

Cc1cc2c(cc1Cl)N(C(=O)Nc1ccc(Oc3cccnc3C)nc1)CC2
inactive: all assays above

NCCCCC(=O)O
inactive: all assays above

CCN(CC)c1ncnc2c1ncn2[C@@H]1O[C@H](COP(=O)(O)OP(=O)(O)C(Br)(Br)P(=O)(O)O)[C@@H](O)[C@H]1O
inactive: all assays above

NC(=S)c1ccc[n+]([C@@H]2O[C@@H](COP(=O)([O-])OP(=O)(O)OC[C@H]3O[C@@H](n4cnc5c(N)ncnc54)[C@H](OP(=O)(O)O)[C@@H]3O)C(O)C2O)c1 (stereo not given in full)
inactive: all assays above

CNCC[C@H](Oc1ccc(C(F)(F)F)cc1)c1ccccc1
inactive: all assays above

Brc1c(Br)c(Br)c2n[nH]nc2c1Br
inactive: all assays above

CN1CCc2ccccc2Cc2[nH]c3ccccc3c2CC1
active: [1] 8.91 µM
inactive: all other assays above

O=Nc1ccc2oc(=O)ccc2c1
active: [1] 10 µM
inactive: all other assays above

O=C1O/C(=C/Br)CCC1c1cccc2ccccc12 (stereo not given)
inactive: all assays above

CCCCCCCCCCCCCCCC(=O)OC(CC(=O)O)C[N+](C)(C)C (stereo not given)
inactive: all assays above

CNc1ncnc2c1ncn2[C@@H]1O[C@H](CO)[C@@H](O)[C@H]1O
inactive: all assays above

O=C(O)CNC(=O)C(CS)Cc1ccccc1 (stereo not given)
inactive: all assays above

NS(=O)(=O)C#Cc1ccccc1
inactive: all assays above

CCCCCCCCCCCCCCCCCCNC(=O)OCC(COP(=O)([O-])OCC[n+]1ccsc1)OC (stereo not given)
inactive: all assays above

Fc1cccc(/C=N/N=C/c2cccc(F)c2)c1
inactive: all assays above

Cc1ccc(O)c(N=Nc2ccccc2)n1
active: [2] 19 µM
inactive: all other assays above

Nc1ncnc2c1ncn2[C@@H]1O[C@H](COP(=O)(O)CP(=O)(O)OP(=O)(O)O)[C@@H](O)[C@H]1O
inactive: all assays above

Clc1ccc(N2CCN(Cc3cc4ccccn4n3)CC2)cc1
inactive: all assays above

c1cnc2c(c1)ccc1cccnc12
inactive: all assays above

CC(COc1ccc(/C=C/c2ccccc2)cc1)[N+](C)(C)C (stereo not given)
inactive: all assays above

NO
inactive: all assays above

CN=c1nc(-c2ccccc2)n(-c2ccccc2)s1
active: [2] 8.49 µM
inactive: all other assays above

O=C1NC(=O)/C(=C/c2ccc3nccnc3c2)S1
inactive: all assays above

CN(C)c1ccc(/C=C2\C(=O)Nc3ccccc32)cc1
inactive: all assays above

CSc1ccccc1N1CCN(CCCCCC(=O)NC2CCCc3ccccc32)CC1 (stereo not given)
inactive: all assays above

CN(C)c1nc(N)c(C(=O)N=C(N)N)nc1Cl
inactive: all assays above

O=c1[nH]c2cc([N+](=O)[O-])c([N+](=O)[O-])cc2[nH]c1=O
inactive: all assays above

COc1cc(SC)ccc1C(=O)N1CCC(Cc2ccccc2)CC1
inactive: all assays above

CCCC1(C)C(C#N)(C#N)C1(C#N)C#N
inactive: all assays above

CN1CCc2cc(NC(=O)Nc3cccnc3)ccc21
inactive: all assays above

Cn1cc(C2=C(c3ccc(Cl)cc3Cl)C(=O)NC2=O)c2ccccc21
inactive: all assays above

Fc1ccc(C(OCCCc2cnc[nH]2)c2ccc(F)cc2)cc1
inactive: all assays above

COC1=C(OC)C(=O)c2ccccc2C1=O
active: [1] 10 µM
inactive: all other assays above

NC(=O)C(=O)O
inactive: all assays above

C#CCN1C(C)=C(C(=O)OC)C(c2cccc([N+](=O)[O-])c2)C(C(=O)OCC)=C1C (stereo not given)
inactive: all assays above

O=c1[nH]c2cc(Cl)c(Cl)cc2[nH]c1=O
inactive: all assays above

CO/S(=N\S(=O)(=O)c1ccc(Cl)cc1)c1ccc([N+](=O)[O-])cc1 (stereo not given)
inactive: all assays above

CN(C)CCC(c1ccc(Cl)cc1)c1ccccn1 (stereo not given)
inactive: all assays above

Cn1c(=O)c2[nH]c(-c3ccccc3)nc2n(C)c1=O
inactive: all assays above

Source: PubChem BioAssay (NCATS)
